Screening data from PubChem.
FLuc inh – blocks Photinus pyralis firefly luciferase activity | P08659 | purified firefly luciferase, luminescence, 8 min | Potency, µM (titrated, usually from 57.1 µM), for the others: top-dose activity change, negative = inhibition, most hits filed as inhibitors | hit rate 2.2% among 72,000 | AID 411; note: % is set by controls: 0 for no effect and ±100 for the full control effect; nearly all actives have a fitted effect of over 40% in size
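Inhibition of light generation by firefly luciferase from ATP and luciferin was profiled with concentration-response curves per sample, ATP held at 10 uM within the enzyme's linear range. Plates were read by luminescence after an 8-minute ambient incubation.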
GBA mod – human lysosomal glucosylceramidase modulation; hit rate 1.1% among 48,000; purified enzyme, resorufin glucoside fluorescence (screen aimed at inhibitors), 20 min; Potency, µM; P04062; in the data active = potency below about 15 µM; inconclusive = mostly about 16 µM to 33 µM;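 note: the screen sought inhibitors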
Target sequence (P04062 whole entry, looked up): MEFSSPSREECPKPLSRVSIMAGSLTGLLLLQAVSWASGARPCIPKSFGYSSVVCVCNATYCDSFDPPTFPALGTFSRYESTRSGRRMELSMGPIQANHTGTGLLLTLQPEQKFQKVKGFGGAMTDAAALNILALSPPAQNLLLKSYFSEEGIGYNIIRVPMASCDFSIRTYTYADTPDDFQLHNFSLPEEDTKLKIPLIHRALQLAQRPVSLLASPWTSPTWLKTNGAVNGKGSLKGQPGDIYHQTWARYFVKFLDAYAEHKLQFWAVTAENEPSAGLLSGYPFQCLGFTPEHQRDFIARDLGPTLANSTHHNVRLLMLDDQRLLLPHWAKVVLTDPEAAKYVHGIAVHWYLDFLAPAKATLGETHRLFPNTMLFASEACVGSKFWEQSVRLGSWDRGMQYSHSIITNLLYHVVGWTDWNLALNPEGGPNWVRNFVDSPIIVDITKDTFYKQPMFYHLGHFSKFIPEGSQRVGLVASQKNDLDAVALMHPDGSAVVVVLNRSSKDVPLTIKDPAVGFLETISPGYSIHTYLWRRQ
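Wild-type enzyme at 0.2 nM final in 50mM citric acid/KH2PO4, 10mM sodium taurocholate, 0.01% tween-20, pH 5.9, with resorufin beta-D-glucopyranoside at 30 uM final. Compounds titrated, 20 min at RT, red fluorescence read; AC50 from titration.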
PK Bst – pyruvate kinase (B. stearothermophilus) modulation. purified pyruvate kinase, luminescence ATP production; ribose 5-phosphate activator present at AC10. hit rate 1.2% among 51,000. Potency, µM. AID 361; in the data active = potency below about 11 µM; inconclusive = mostly about 12 µM to 25 µM;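 the screen sought inhibitors and activators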;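 note: scaled between full activation by ribose 5 phosphate and full inhibition by luteolin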
ERK AVP block – vasopressin-driven ERK pathway inhibition; HEK293-V1b, vasopressin-stimulated pERK AlphaScreen; Potency, µM (series often up to 57.5 µM), for inactives: at the top dose activity, negative = inhibition, hits mostly inhibitors; hit rate 0.99% among 72,000; AID 995; note: % is set by controls: 0 for no effect and ±100 for the full control effect; nearly all actives have a fitted effect of over 55% in size
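V1b-HEK293 cells; cpd 30 min 37C; 25 nM vasopressin 5 min; lyse 10 min; AlphaScreen beads 5 hr RT. Normalized to DMSO basal and 25 nM vasopressin; AC50 by Hill fit.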
Starred values were filed as active, the others as inactive; i = inactive; ? = inconclusive; · = not tested or not shown; [ ] = remark or other dose. Compounds with a hit are over-represented: about 3.9% of the library has one in this group of screens. Unless noted, calls come from the whole dose curve; as a rule, active = well fitted curve in the direction sought with a large enough effect; inconclusive = small, poorly fitted or top-dose-only effect, or another doubt; inactive = no such curve, though single readings can be large; an effect the other way counts as inactive or inconclusive. Potency is the fitted concentration of half-maximal effect.

SMILES	FLuc inh	GBA mod	PK Bst	ERK AVP block
Cn1c(-c2ccc3c(c2)OCO3)cnc1N	-4%	·	>57	18%
COc1ccc(-c2nc(=S)[nH][nH]2)cc1	-2%	·	·	-16%
COc1ccc(NC(=O)C=C(C)C)cc1Cl	20µM*	>77	·	16%
Cc1oc(-c2nc3ccccc3n2C)cc1C(=O)c1ccccc1	2.5µM*	>77	3.4*	-29%
COc1ccc(NC(=O)c2cccnc2)c(OC)c1	5%	·	·	-10%
O=C(Nc1ccc2c(c1)nc1n2CCSC1)c1ccco1	6.3µM*	·	4.6*	-6%
CC1C(O)=C(c2nc3ccccc3[nH]2)C(=N)N1c1ccccc1 (centres undefined)	25µM*	>77	·	-5%
CC1(C)S[C@@H]2[C@H](NC(=O)Cc3ccccc3)C(=O)N2[C@@H]1C(=O)O	2%[11.4 µM]	·	·	4%[11.5 µM]
COc1ccccc1N1CCN(CCOc2c(OC)cccc2OC)CC1	-4%[25.5 µM]	·	>26	·
CCOc1ncccc1C(=O)Nc1ccc(-c2cn3ccsc3n2)cc1	0%	>77	>57	-10%
COc1cc(-c2nnc3sc(-c4cccs4)nn23)cc(OC)c1OC	1%	>77	2.8*	-13%
COc1ccc(Nc2cc(C(=O)NCCCN3CCN(C)CC3)c3ccccc3n2)cc1OC	25µM*	>77	i	16%
O=C(CSc1nc2ccccc2o1)Nc1nc2ccccc2s1	1%	>77	>57	-16%
COc1ccc(/C=C/N(CCc2ccc(OC)c(OC)c2)C(=O)c2ccccn2)cc1	·	·	·	20%[11.5 µM]
N#Cc1nc(-c2ccc(F)cc2)oc1NCc1cccc2c1OCO2	-13%	·	·	7.9µM*
COc1ccc(C(=O)c2oc3ccc(OC)cc3c2N)cc1	10µM*	·	·	-19%
Cc1ccc(OCc2nc(-c3ccccc3)no2)c(C)c1	16µM*	·	·	72%
CC1=CC(=C2C(=O)c3ccccc3C2=O)C=C(C)O1	-6%	>77	>57	-12%
O=C(COC(=O)c1cc2ccccc2o1)c1ccccc1	13µM*	·	·	15%
COc1ccccc1-c1nc2s/c(=C\c3cccs3)c(=O)n2n1	?	5.8*	·	-1%
O=C(Nc1ncc(Cc2ccccc2)s1)C1CCCO1 (centres undefined)	10µM*	·	·	·
c1ccc(CN2CCN(c3nc4ccccc4n4cnnc34)CC2)cc1	-4%	·	·	-16%
CCc1ccc(NC(=O)c2cccnc2)cc1	-18%	?	>57	-9%
Cc1ccc(-c2nc(-c3nccc4ccccc34)oc2-c2ccccc2)cc1	3.2µM*	·	·	-6%[11.5 µM]
CN(C)c1ccc(NC(=O)CCCc2ccccc2)cc1	25µM*	>77	·	20µM*
SMILES	FLuc inh	GBA mod	PK Bst	ERK AVP block
CC(=O)OCC1OC(C#CCCc2ccccc2)C=CC1OC(C)=O (centres undefined)	·	·	·	1%[11.5 µM]
Cc1ccc2nc(/C(C#N)=N/O)[nH]c2c1	25µM*	>77	·	-14%
COc1ccc(NCc2c(O)ccc3ccccc23)cc1	0%[11.4 µM]	·	·	16%[11.5 µM]
Cc1cccc(CNc2ncncc2-c2ccc(C(=O)N(C)C)cc2)c1	1%[2.29 µM]	·	·	-13%
c1cn2c(NC3CCCC3)c(-c3ccc(N4CCOCC4)cc3)nc2cn1	2.5µM*	·	·	·
CCn1c2ccccc2c2nnc(SCC(=O)c3ccccc3)nc21	3%	·	·	20µM*
CNc1cc(C)nc(-n2nc(C)cc2C)n1	-9%	>77	>57	-14%
CCCCC(=O)Nc1cccc(-c2cn3ccsc3n2)c1	13µM*	?	i	15%
CN(C)c1ncc2nc(-c3cccs3)c(=O)n(C)c2n1	-4%[11.4 µM]	·	·	8%
CCCCCCCCC	·	·	·	-3%
COc1ccccc1N=c1oc2cc(O)ccc2cc1C(=O)NCC1CCCO1 (centres undefined)	-7%	>77	2.6*	?
Clc1ccc(-c2nnc(-c3ccco3)o2)cc1	-18%	·	4*	-8%
O=C(Nc1cccnc1)Nc1ccccc1Cl	-19%	15*	·	-8%
COCC(=O)Nc1ccc(N(C)C)cc1	-2%	>77	>57	-10%
COc1ccc(-c2nnc3ccc(SCC(=O)N4CCN(c5ccccc5)CC4)nn23)cc1OC	-3%	>77	>57	5%
C=C1C[C@@]23C[C@]1(O)CC[C@@H]2[C@]12C=C[C@@H](O)[C@](C)(C(=O)O1)[C@H]2[C@H]3C(=O)O	-3%[25.5 µM]	·	·	3%[25.7 µM]
